In the library only some 9% were active in any assay of this set; here they are far more common.
ALDH1A1 block: inhibitors of human aldehyde dehydrogenase 1A1 | 220,000 compounds, 7.3% hits | P00352 | Potency, µM (highest dose often 75.3 µM), without a hit: at the highest dose activity, negative = inhibition, hits mostly inhibitors | Purified ALDH1A1, NADH fluorescence, propionaldehyde substrate; active means well fitted inhibition curve with a large enough effect, not every such curve was filed as active; inconclusive means small, poorly fitted or top-dose-only effect, or another doubt; inactive means no such curve, though single readings can be large or run the other way;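 further: plate controls were no enzyme wells and a reference inhibitor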
IMPase Li inh: membrane-permeable IMPase blocker, potentiated with lithium; Potency, µM (highest dose often 59.4 µM), for inactives: top-dose activity, negative = IMPase inhibition, hits mostly inhibitors; CHO-M1 cells, IP1 TR-FRET (IP-One), carbachol + lithium; AID 1457; 210,000 compounds, 0.35% hits;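 further: IP1 builds up when IMPase is blocked and the TR-FRET signal falls; plate controls were basal vehicle for no effect and high inhibitor control for full effect; nearly all actives have a fitted effect of over 50% in size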
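IP1 accumulation measured by competitive TR-FRET in lysed CHO-M1 cells after 30 min compound exposure at 37C, with a small lithium addition to potentiate weak responses. Hill-equation AC50 from ratio and donor-channel data.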
HPGD block: inhibitors of human 15-hydroxyprostaglandin dehydrogenase (HPGD). P15428. purified HPGD, NADH fluorescence kinetic, PGE2 substrate. Potency, µM, inactives show at the highest dose activity change, negative = inhibition, usual class: inhibitors. 150,000 compounds, 4.3% hits. AID 894; active means well fitted inhibition curve with a large enough effect, not every such curve was filed as active; inconclusive means small, poorly fitted or top-dose-only effect, or another doubt; inactive means no such curve, though single readings can be large or run the other way
Target sequence (P15428 whole entry, looked up): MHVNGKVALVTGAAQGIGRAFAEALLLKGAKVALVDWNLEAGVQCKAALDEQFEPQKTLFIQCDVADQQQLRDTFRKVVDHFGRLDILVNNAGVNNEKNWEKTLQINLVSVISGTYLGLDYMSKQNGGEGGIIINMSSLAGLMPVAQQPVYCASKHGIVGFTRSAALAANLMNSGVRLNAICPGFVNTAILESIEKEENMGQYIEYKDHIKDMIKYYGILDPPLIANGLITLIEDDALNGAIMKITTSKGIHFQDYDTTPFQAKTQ
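NADH formation kinetics: reaction with 30 uM PGE2 and 1 mM NAD+ (final), 20 nM enzyme, Tris-HCl pH 8 with Tween 20, after 15 min compound preincubation at room temperature. Fluorescence change, last versus first of five reads.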
LMNA splice mod: changes lamin A minigene splicing in HeLa cells; HeLa LMNA splicing GFP/RFP minigene ratio, 48 h; Potency, µM (titrated, usually from 46.1 µM), without a hit: top-dose ratio change, negative = inhibition, hits mostly inhibitors; 200,000 compounds, 0.01% hits; AID 1487; active means well fitted inhibition curve with a large enough effect in the signal ratio, with a control signal flat, not every such curve was filed as active; inconclusive means small, poorly fitted or top-dose-only effect, or effect the other way, or a change in a side signal; the % refers to the signal ratio
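S3 HeLa cells stably expressing lamin A-EGFP splicing minigene plus DsRed2, 600 cells/well, 48 h compound exposure at 37C. Laser-scanning cytometry; analysed as GFP (500-530 nm)/RFP (575-640 nm) total intensity ratio; 0.5% DMSO vehicle.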
Luc counter: counter-screen: inhibitors of Kinase-Glo firefly luciferase | Q27757 | Kinase-Glo luciferase, ATP luminescence, 8 min | Potency, µM (titrated, usually from 38.3 µM), without a hit: at the highest dose activity change, negative = inhibition, most hits filed as inhibitors | 200,000 compounds, 0.28% hits; further: nearly all actives have a fitted effect of over 60% in size
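Light output from Kinase-Glo luciferase with luciferin and 10 uM ATP in 50 mM imidazole pH 7.2, KCl, MgCl2, Tween 20, BSA; compound pin-delivered, 8-min ambient incubation, then luminescence read.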
An asterisk follows results filed as active; u = inconclusive; x = no result given; [ ] = dose if it differs, or a comment. Unless noted, the call rests on the fitted dose curve; in most records, active means well fitted curve in the direction sought with a large enough effect; inconclusive means small, poorly fitted or top-dose-only effect, or another doubt; inactive means no such curve, though single readings can be large; an effect the other way counts as inactive or inconclusive. Unless noted, on the % scale 0 is the no-effect control and ±100 the full control effect; potency means the concentration at half of the fitted maximal effect.

SMILES	ALDH1A1 block	IMPase Li inh	HPGD block	LMNA splice mod	Luc counter
CN(C)S(=O)(=O)c1ccc(/C(O)=C2/C(=O)C(=O)N(Cc3cccnc3)C2c2cccs2)cc1 (centres undefined)	u	-14%	x	x	x
CCN(CC(=O)NCc1cccs1)C(=O)c1ccc(S(=O)(=O)N(C)C)cc1	-10%	-2%	x	-6%[46 µM]	6%
O=C(CN1C(=O)S/C(=C/c2ccncc2)C1=O)N1CCOCC1	25µM*	6%	1%	-1%	3%
Clc1ccc(-n2cc(COCc3ccccc3)nn2)cc1	-1%	3%	x	-3%[46 µM]	-2%
Cc1c(N=Cc2nc3ccccc3[nH]2)c(=O)n(-c2ccccc2)n1C	2%	3%[38.3 µM]	-23%	6%	-22%
COc1ccc(C(=O)NCc2ccccc2OC)cc1	-1%	-5%	-16%	-12%	-2%
CC(C)C(=O)Nc1cccc(C(=O)Nc2cc([N+](=O)[O-])ccc2F)c1	-5%	6%	x	4%[46 µM]	4%
CSc1ccccc1NC(=O)COc1ccc(Cl)cc1	-13%	6%	28µM*	u	3%
O=C(CCl)N(c1ccccc1)C1CCS(=O)(=O)C1 (centres undefined)	0.063µM*	2%	-1%	u	6%
CCN(CC)C(=O)c1ccc2c(c1)nnn2C	11%	-9%	16µM*	-4%	-4%
O=C(NCc1cccc2ccccc12)[C@H]1C[C@@H]1[C@H](NP(=O)(c1ccccc1)c1ccccc1)c1ccccc1	u	-3%	-39%	x	0%
O=C(Cc1ccc(Cl)cc1Cl)Nc1cccc(S(=O)(=O)Nc2ccccc2F)c1	3.5µM*	13%	3.5µM*	u	4%
Nc1c(C(=O)NCC2CCCO2)sc(=S)n1-c1ccccc1 (centres undefined)	14µM*	-2%[38.3 µM]	25µM*	-3%	-3%
COCCn1c(=O)c(-c2cccs2)nc2cnc(OCc3ccccc3)nc21	u	-4%	u	x	-4%
Cc1cc(C)n(CCc2nc(-c3cccs3)cs2)n1	u	5%	-8%	-10%	2%
ClC/C=C/CCl	-5%	-10%	-8%	x	x
COc1cc(SC)ccc1C(=O)NCc1ccc(C)cc1	u	4%[38.3 µM]	20µM*	-1%	1%
CCCCCC(=O)NC(=S)Nc1ccc2oc(=O)ccc2c1	7.1µM*	11%	x	31%[46 µM]	-3%
COc1ccc(OC)c(/C=C/C(=O)N2CCCc3ccccc32)c1	u	9%	x	x	10%
CCOC(=O)C1CCN(Cc2cn3c(-c4ccc(OC)cc4)nnc3s2)CC1	x	x	x	-6%[46 µM]	x
COC(=O)CN1C(=O)C(C)(C)Oc2ccc(C(=O)NC3CC3)cc21	-3%	25%[38.3 µM]	-4%	-2%	0%
COc1cc(N=c2ssnc2Cl)cc(OC)c1	0.32µM*	46%[38.3 µM]	0.63µM*	9%	-8%
CCOC(=O)C1(CCCc2ccccc2)CCN(C(=O)CCN2CCCCC2=O)CC1	4.5µM*	26%	x	x	-1%
CCOc1ccc(N/C=C/C(=O)c2ccccc2)c([N+](=O)[O-])c1	100%	1%	-17%	-6%	11µM*
[O-]/C(=C(\C(=S)NCCN1CCOCC1)[n+]1ccccc1)c1ccc(Cl)s1	10µM*	11%	x	u	-6%
SMILES	ALDH1A1 block	IMPase Li inh	HPGD block	LMNA splice mod	Luc counter
C=C1C[C@]23C[C@@]1(O)CC[C@H]2[C@@]12C=C[C@H](O)C(C)(C(=O)O1)[C@H]2[C@@H]3CC(=O)O	10%	13%	-4%	x	2%
Cc1csc(NC(=O)c2cc(C)oc2C)n1	-2%	-7%[38.3 µM]	18µM*	10%	u
c1ccc(-c2nnc3sc(-c4ccncc4)nn23)cc1	u	31%[38.3 µM]	-14%	2%	0%
Cn1c(N)c(C(=O)COC(=O)c2cccs2)c(=O)n(C)c1=O	14µM*	18%[38.3 µM]	-11%	7%	0%
CCn1c(=S)[nH]c2scc(-c3cccs3)c2c1=O	14µM*	u	x	12%[46 µM]	0%
CCc1nnc(NC2=NCCC2)s1	-34%	11%[38.3 µM]	-15%	-4%	-2%
CCOc1ccc(/C(O)=C2/C(=O)C(=O)N(CCOCCO)C2c2ccccn2)cc1 (centres undefined)	3%	8.9µM*	-19%	5%	-7%
CCCCOc1ccc(Cl)cc1CSc1n[nH]c(C)n1	6%	7%[38.3 µM]	-8%	12%	-1%
C=C(C)CSC1=C(C#N)C(c2ccsc2)CC(=O)N1 (centres undefined)	16µM*	14%[38.3 µM]	-19%	-2%	1%
COc1cccc(Cn2c(=O)c(-c3cccs3)nc3cnc(N4CCNCC4)nc32)c1	u	6%	x	u	x
O=C(Cn1c2c(sc1=O)C1c3ccccc3OCC1CS2)Nc1ccc(Cl)cc1 (centres undefined)	u	2%	-11%	u	1%
CC(=O)NCCc1cc2ccc(C)c(C)c2[nH]c1=O	u	-3%[38.3 µM]	u	-11%	-3%
Cc1sc2nc(C3CC3)nc(SCC(=O)N3CCCc4ccccc43)c2c1C	u	9%	-4%	-29%	0%
Cc1ccc(N2C(=O)SC(N(CC(=O)O)c3cccc(C)c3)C2=O)cc1 (centres undefined)	u	-7%[38.3 µM]	4%	3%	-5%
O=C(Nc1cccc(Cl)c1)N1CCCC1	18%	17%[38.3 µM]	-5%	3%	2%
O=C(Cc1ccccc1)NCC(=O)OCC(=O)c1ccc([N+](=O)[O-])cc1	1.4µM*	-2%	-2%	-1%	2%
O=C(NC1CC1)C1=C[C@H](c2ccc3c(c2)OCO3)C[C@H](OCc2ccc(CO)cc2)O1	-6%	5%	x	x	x
Cc1noc(C)c1CSc1ccccc1C(=O)Nc1nccs1	19µM*	u	-12%	u	7%
CSc1nc2ccc(S(=O)(=O)N3CCCCC3)cc2s1	9%	26%[38.3 µM]	-1%	-14%	-1%
Fc1ccc(-c2n[nH]c(=S)n2/N=C/c2c[nH]c3ccccc23)cc1	u	3%	2.8µM*	-22%	1%
CCCCCCCCCCCCCCC(C(=O)O)C(O)(CC(=O)OC)C(=O)O (centres undefined)	-2%	9%	16µM*	-19%	-2%
N#Cc1c(Cl)nsc1NC(=O)c1ccccc1	u	28%	x	x	2%
C/C(=N/NC(=O)CNc1ccc(C)cc1)c1ccc(Cl)cc1	u	1%	-9%	-16%	1%
COC(=O)c1c(NC(=S)Nc2ccc(CC(=O)O)cc2)sc(C)c1C	25µM*	u	-26%	9%	0%
COc1ccc(Cc2nnc(-c3ccccc3)o2)cc1	4%	13%	x	x	1%
Cc1ncc([N+](=O)[O-])n1C[C@H](O)CCl	-2%[20.9 µM]	2%	-8%	-5%	-1%[17.1 µM]
COc1ccccc1N1CCN(C[C@@H](C(=O)NC(C)(C)C)c2ccccc2)CC1	25µM*	32%	-11%	x	3%
